# Measured values as given in PubChem BioAssay AID588511 (Johns Hopkins Ion Channel Center, 2011).
# Hit rate of the full screen: of about 310,000 compounds, about 3,600 (1.2%) were called active.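 The calls were made as follows: active = ratio plate-corrected score three or more library SD toward inhibition, starting fluorescence score within five deviations; inactive = the rest.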 This excerpt belongs to a sample that is enriched for actives.
# Target: Anoctamin-1 (Mus musculus) (UniProt Q8BHY3)
# Experiment: TMEM16A chloride channel inhibitors, primary screen, cell-based, HTS (AID 588511);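 as to normalized B-score (activity score, 25-100; higher = stronger inhibition): score derived from kinetic fluorescence span divided by baseline fluorescence per well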
# Details: HEK293 TMEM16A/YFP iodide influx fluorescence, ionomycin; at 10 µM
# Anoctamin-1 (Mus musculus), sequence (Q8BHY3 whole entry, looked up): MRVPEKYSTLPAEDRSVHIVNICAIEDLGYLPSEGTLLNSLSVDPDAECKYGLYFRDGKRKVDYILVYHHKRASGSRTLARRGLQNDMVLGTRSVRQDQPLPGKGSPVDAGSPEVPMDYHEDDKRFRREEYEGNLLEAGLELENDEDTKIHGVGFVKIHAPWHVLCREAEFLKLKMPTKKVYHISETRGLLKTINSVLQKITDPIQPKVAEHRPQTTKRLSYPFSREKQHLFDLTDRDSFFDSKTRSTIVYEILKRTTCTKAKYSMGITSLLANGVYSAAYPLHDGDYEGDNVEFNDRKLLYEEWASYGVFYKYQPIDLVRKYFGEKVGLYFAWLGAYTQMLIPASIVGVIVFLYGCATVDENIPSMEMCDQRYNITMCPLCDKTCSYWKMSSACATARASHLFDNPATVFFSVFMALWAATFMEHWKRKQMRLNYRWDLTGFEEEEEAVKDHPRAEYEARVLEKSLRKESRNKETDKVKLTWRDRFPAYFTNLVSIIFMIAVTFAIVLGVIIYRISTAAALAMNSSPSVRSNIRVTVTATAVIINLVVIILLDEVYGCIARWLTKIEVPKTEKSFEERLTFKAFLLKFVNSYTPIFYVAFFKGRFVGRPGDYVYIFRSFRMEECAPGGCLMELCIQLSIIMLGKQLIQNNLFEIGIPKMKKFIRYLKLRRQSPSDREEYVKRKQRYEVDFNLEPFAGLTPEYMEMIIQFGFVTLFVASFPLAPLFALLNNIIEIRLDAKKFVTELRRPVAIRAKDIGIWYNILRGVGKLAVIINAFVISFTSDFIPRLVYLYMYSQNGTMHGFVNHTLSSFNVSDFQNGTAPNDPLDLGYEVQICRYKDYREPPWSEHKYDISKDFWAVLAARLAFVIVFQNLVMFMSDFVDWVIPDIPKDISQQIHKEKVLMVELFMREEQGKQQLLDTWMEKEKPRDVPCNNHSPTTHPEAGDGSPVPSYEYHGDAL
row,Compound,"normalized B-score (activity score, 25-100; higher = stronger inhibition)"
1,CC(C(=O)Nc1ccccc1-c1ccccc1)N1CCOCC1 (configuration not stated),inactive
2,O=C(NCCC1CCCCN1S(=O)(=O)c1ccccc1)C(=O)NCC1CCCO1 (configuration not stated),inactive
3,CCSc1nsc(NC(=O)Nc2cccc(C(C)=O)c2)n1,inactive
4,Cc1ccc(/C=N/NC(=O)C(NC(=O)c2ccccc2)c2n[nH]c(=O)c3ccccc23)cc1 (configuration not stated),inactive
5,CCC(C)c1ccccc1N1CC(C(=O)N2CCN(S(=O)(=O)c3ccc(F)cc3)CC2)CC1=O (configuration not stated),inactive
6,Cc1ccc(S(=O)(=O)NC2CCCCCC2)cc1C(N)=O,inactive
7,COc1ccc(C(C#N)(CC(=O)O)c2cnccn2)cc1OC (configuration not stated),inactive
8,O=C1NCCn2nc3ccccc3c21,inactive
9,CCOC(=O)N1CCC(=NNC(N)=O)CC1,inactive
10,CCOC(=O)C(Sc1ncc(C#N)c(N)n1)C(C)C (configuration not stated),100 (active)
11,Cc1ccc(NC(=O)CSc2nn3c(=O)c(C)nnc3s2)cc1Cl,inactive
12,COc1cc(Cl)c(C)cc1NC(=O)CN1CCCCCC1,inactive
13,COc1ccc(CCNc2cc(C)nc3c(-c4ccc(Cl)cc4)c(C)nn23)cc1OC,inactive
14,CC(=O)Nc1ccc(C(=O)OCC(=O)Nc2ccc([N+](=O)[O-])cc2C(F)(F)F)cc1,inactive
15,CCCc1cc(=S)n2c([nH]c3ccccc32)c1C#N,25 (active)
16,C#CCO[C@@H]1C[C@H](n2cnc3c(=O)[nH]c(NC(=O)C(C)C)nc32)O[C@@H]1CO,inactive
17,Cn1cncc1COC(=O)c1ccc(Cl)cc1,inactive
18,Cc1cccc(N=C2SC(C)CN2C(=O)CN2C(=O)NC3(CCCC3)C2=O)c1 (configuration not stated),inactive
19,CCN(CC)S(=O)(=O)c1ccc(Cl)c(NC(=O)c2ccncc2)c1,inactive
20,Cc1ccccc1Cn1c(=O)[nH]c2ccccc21,inactive
21,O=C(Nc1nnc(S(=O)(=O)N2CCCCCC2)s1)c1cccc(Br)c1,inactive
22,Cc1nc2c(ncn2-c2ccccc2)c(=O)n1NC(=O)CN1CCCC1,inactive

row,Compound,"normalized B-score (activity score, 25-100; higher = stronger inhibition)"
1,O=C(CC(O)(C(F)(F)F)C(F)(F)F)Nc1ccc(Cl)c(Cl)c1,100 (active)
2,O=C(Nc1cccc2ccccc12)N1CCN(Cc2ccc3c(c2)OCO3)CC1,inactive
3,Cc1ccc(CNC(=O)C2CCCN2C(=O)NCc2ccccc2)cc1 (configuration not stated),inactive
4,CCc1cc2c(N3CCN(c4nnc(CC)s4)CC3)ncnc2s1,100 (active)
5,Cc1cc2c(cc1S(=O)(=O)CCC(=O)NCc1ccccc1)OCC(=O)N2,inactive
6,CCOC(=O)C1=C(CN2CCc3ccccc32)NC(=O)NC1c1cccc([N+](=O)[O-])c1 (configuration not stated),25 (active)
7,Cc1csc(=Nc2ccccc2)n1CCO,inactive
8,COc1ccc(N(CC(=O)NC2CCCCC2)C(=O)CNC(=O)c2ccco2)c(OC)c1,inactive
9,CC1=NN(c2cccc(Cl)c2)C(=O)C12CC(C)=C(C)CS2 (configuration not stated),100 (active)
10,Cc1ccc(CNS(=O)(=O)CCNC(=O)c2ccccc2)cc1,inactive
11,O=C(N/N=C1\CCSC1)c1cc(Cl)ccc1O,inactive
12,CCn1c(SCc2ccccc2)nc2c(c1=O)SCC2,inactive
13,COc1ccc(Nc2ncnc3sc(-c4ccccc4)cc23)c(OC)c1,inactive
14,COc1ccc(-n2c(C)cc(C(=O)COC(=O)c3cc(OC)c(OC)cc3NC(=O)c3cccs3)c2C)cc1,inactive
15,O=C(NCCCn1ccnc1)C1CCCN(S(=O)(=O)c2cc(Cl)ccc2Cl)C1 (configuration not stated),inactive
16,CCCCn1c(SCc2ncc(-c3ccccc3)o2)nc2cc(S(N)(=O)=O)ccc21,25 (active)
17,COc1ccc(CNC(=O)CN(Cc2ccccc2Cl)C(=O)c2csnn2)cc1,inactive
18,CC(C)(C)c1ccc(CCC2OCC(CN3CCOCC3)O2)cc1 (configuration not stated),inactive
19,O=c1cc(C(F)(F)F)[nH]c(=O)n1C1CCCCC1,25 (active)
20,CCCCN1C(N)=NC[C@@H]1Cc1ccccc1,inactive
21,COc1ccccc1S(=O)(=O)c1c(C)cc(C)[nH]c1=O,inactive
22,N#Cc1c(-c2ccccc2)nc(SCc2ccc([N+](=O)[O-])cc2)[nH]c1=O,inactive

row,Compound,"normalized B-score (activity score, 25-100; higher = stronger inhibition)"
1,COc1ccc(C(=O)CCC(=O)Nc2ccc(Cl)cc2)cc1,inactive
2,Cc1noc(C)c1COC(=O)c1cc2ccccc2cc1O,25 (active)
3,Cc1ccc(SCC(=O)Nc2ccc3c(c2)OCCO3)cc1,inactive
4,O=C(NCCc1ccc2c(c1)OCCO2)c1cc2ccccc2o1,100 (active)
5,Cc1ccc(/C=C2/SC(=S)N(CCC(=O)NCCCN3CCOCC3)C2=O)cc1,inactive
6,CCc1ccc(C2C(C#N)=C(N)N(N3CCOCC3)C3=C2C(=O)CC(C)(C)C3)s1 (configuration not stated),inactive
7,Cc1cc(=O)oc2c1c(C)nn2-c1ccc(Cl)cc1,inactive
8,COc1cccc(CNS(=O)(=O)c2ccc3c(c2)CC(C)N3C(=O)C2CCC2)c1 (configuration not stated),100 (active)
9,O=C(NNS(=O)(=O)c1ccccc1C(F)(F)F)c1cc2ncc(C(F)(F)F)cc2s1,inactive
10,COc1ccc(CCNC(=O)c2ccccc2OCc2ccccc2)cc1,inactive
11,O=C(NCc1ccncc1)NC12CC3CC(CC(C3)C1)C2,inactive
12,O=S(=O)(c1ccccc1)N1CCc2ccccc21,inactive
13,COCCn1c(Cc2cccn2C)nnc1SCC(=O)Nc1nccs1,inactive
14,O=C1CC(c2ccccc2)=NN1c1ccc([N+](=O)[O-])cc1,100 (active)
15,CCOC(=O)N/N=C1\CC(C)S(=O)(=O)c2ccc(Cl)cc21 (configuration not stated),inactive
16,COc1ccc(S(=O)(=O)NCCc2c[nH]c3ccccc23)cc1OC,inactive
17,COc1ccc(-c2nnc(NC(=O)CS(=O)(=O)c3ccc(Cl)cc3)o2)c(OC)c1,inactive
18,Cc1cc(C)c(-c2c(O)c3ccccc3n(C)c2=O)c(C)c1,inactive
19,Cc1oc(-c2ccccc2F)nc1CS(=O)CC(=O)NCCN1CCCCC1C (configuration not stated),inactive
20,Cc1c(C(=O)OC(C)C)sc(NC(=O)c2cccnc2)c1C#N,100 (active)
21,Fc1ccc(-c2nnc(CSc3nnc(-c4ccc5c(c4)OCO5)o3)o2)cc1,inactive
22,O=C(N1CCCCC1)N1CCN(C(=O)N2CCCCC2)CC1,inactive

row,Compound,"normalized B-score (activity score, 25-100; higher = stronger inhibition)"
1,Cc1ccc(CN2CCN(Cc3ccc(OCCO)cc3)CC2CCO)o1 (configuration not stated),inactive
2,CN(C)/C=N/c1cc(=O)n(C)c(=O)n1CC1CC1,inactive
3,N#Cc1nc(COc2ccc(-c3ccccc3)cc2)oc1NCc1cccnc1,100 (active)
4,O=S(=O)(c1ccc(Br)cc1)c1nc(-c2ccccc2)oc1NCc1cccnc1,inactive
5,CN1/C(=C\C(=O)c2oc3ccccc3c2N)C(C)(C)c2ccccc21,inactive
6,COc1ccc(-c2csc(NC(=O)COC(=O)Cc3ccc(Cl)cc3Cl)n2)cc1,inactive
7,COc1cccc(CNC(=O)c2cccnc2Sc2ccc(Cl)cc2)c1,inactive
8,Cc1ccc(OCc2nc(C#N)c(N3CCCC3)o2)cc1,inactive
9,S=C(NCc1ccc(Cl)cc1)NC12CC3CC(CC(C3)C1)C2,100 (active)
10,CN1C(=O)/C(=C\c2cc(Br)cs2)c2ccccc21,inactive
11,COc1cccc(-c2nnc(NC(=O)c3ccc(S(=O)(=O)N(CC(C)C)CC(C)C)cc3)o2)c1,100 (active)
12,COCCNS(=O)(=O)c1cc(Br)ccc1OC,inactive
13,COc1ccc(NS(=O)(=O)c2ccc(C)c(C(=O)NNC(=O)c3csc(N4CCOCC4)n3)c2)cc1,inactive
14,CC1Cc2ccccc2N1C(=O)CSc1nnc(C2CC2)n1C (configuration not stated),inactive
15,CN(C(=O)COC(=O)c1ccc(Br)o1)c1c(N)n(Cc2ccccc2)c(=O)[nH]c1=O,inactive
16,CCCCCC(O)c1cccc(OCc2ccc3ccccc3n2)c1 (configuration not stated),100 (active)
17,COc1ccc(Nc2nc(N)nc(CSC(=S)N3CCC(C)CC3)n2)cc1,inactive
18,CN(Cc1cccnc1)C(=O)c1cc(COc2ccc3ncccc3c2)on1,100 (active)
19,Cc1ccc(OCC(=O)Nc2ccc3oc(=O)ccc3c2)cc1C,inactive
20,CC1CCCCC1NC(=O)CN1CCC(O)(c2ccc3c(c2)OCO3)CC1 (configuration not stated),inactive
21,CC(=N\NC(=O)c1cc(Br)ccc1O)/C(=N/O)C(=O)Nc1ccccc1,25 (active)
22,CN1OC(COC(=O)c2ccc(Cl)cc2)CC1c1ccccc1 (configuration not stated),100 (active)

row,Compound,"normalized B-score (activity score, 25-100; higher = stronger inhibition)"
1,O=C(Nc1ccc(S(=O)(=O)N2CCCCC2)cc1)C1CC(=O)N(c2ccc(F)cc2)C1 (configuration not stated),inactive
2,CCC(C(=O)NCCC(C)C)N(Cc1ccccc1Cl)C(=O)c1snc(C(N)=O)c1N (configuration not stated),inactive
3,CCCc1cc(-c2nc(-c3ccc(C)cc3)cs2)ccn1,inactive
4,O=C(N/N=C/c1ccc([N+](=O)[O-])o1)c1cccc(S(=O)(=O)N2CCOCC2)c1,inactive
5,OCC[C@H]1C[C@@H](O)[C@H](O)[C@]2(OCCCc3ccccc32)O1,inactive
6,COCCCN1C(=O)c2ccc(C(=O)OCC(=O)NCc3ccccc3OC)cc2C1=O,inactive
7,O=C(Nc1ccccc1)c1ccccc1NC(=O)C(F)(F)F,100 (active)
8,CCCOc1ccc(Cc2c(O)nc(SC)[nH]c2=O)cc1C,inactive
9,Nc1nnc2c(C(F)(F)F)nc3ccccc3n12,inactive
10,N#Cc1c(-c2ccc(F)cc2)nc(-c2ccccc2)[nH]c1=O,inactive
11,COc1ccc(NC(=O)c2cnc(NS(=O)(=O)c3ccccc3)nc2)cc1,inactive
12,CN(C)CCOc1ccc(Cl)cc1C(C)(C)C,inactive
13,COc1ccc(/C=C2/SC(=O)N(CCCCCC(=O)Nc3ccccc3C(=O)O)C2=S)cc1,100 (active)
14,Cc1nc(CNS(=O)(=O)c2cccnc2)cs1,inactive
15,O=C(COc1cc(Cl)c(Cl)cc1Cl)NC(=O)NC1CCCC1,inactive
16,Cc1cc(-c2ccc(C)c(S(=O)(=O)Nc3ccc(S(N)(=O)=O)cc3)c2)on1,inactive
17,O=C(NCCc1ccc(Cl)cc1)c1cccc(N2CCCC2=O)c1,inactive
18,CSc1nc2ccc(S(=O)(=O)N3CCc4ccccc43)cc2s1,inactive
19,NC(=O)c1oc2ccccc2c1NC(=O)Cc1ccccc1,inactive
